# Activity calls are given as the source filed them. How the calls were made is not given here.
# Test system: HIV-1 nucleocapsid protein NCp7 (binding to TG oligonucleotide)
# Test: HIV Nucleocapsid (AID 346);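 further: potency is for inhibitors that block NC binding and lower polarization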
# Conditions: HIV-1 NC / fluorescein-TGTGTGTG probe, fluorescence polarization
# Procedure, shortened: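 Reagents dispensed (10 nM TG4xF, 100 nM HIV-1 NC), plates spun, compounds pin-transferred, then incubated 1 hr at room temperature before FP imaging. Buffer: Hepes pH 7.5, 250mM NaCl, 1uM ZnCl2, 100 uM TCEP, 5 mM 2-mercaptoethanol.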
# Potency means the concentration at half of the fitted maximal effect.
row,SMILES,Potency
1,CS(=O)(=O)Nc1cccc(-c2ccc3ncnc(NC4CC4)c3c2)c1,> 20 µM (inactive)
2,COc1ccc2[nH]cc(CCNc3ncncc3-c3ccccc3Cl)c2c1,> 20 µM (inactive)
3,Cc1noc(C)c1C(=O)N1CCC2(CC1)CN(c1ccccc1)C2,> 20 µM (inactive)
4,COc1ccccc1CNc1cc(-c2cccc(NS(C)(=O)=O)c2)ncn1,> 20 µM (inactive)
5,N#Cc1ccccc1-c1ccc2ncnc(NCCN3CCOCC3)c2c1,> 20 µM (inactive)
6,CC(=O)N1CCC2(CCCN(Cc3cc(C(F)(F)F)cc(C(F)(F)F)c3)C2)CC1,> 20 µM (inactive)
7,Cc1nc2cnc(N3CCN(C)CC3)nc2n(Cc2cccs2)c1=O,> 20 µM (inactive)
8,COCCn1c(=O)cnc2cnc(N3CCNCC3)nc21,> 20 µM (inactive)
9,CN1CCN(c2ncc3nc(-c4cn(C)c5ccccc45)c(=O)n(C)c3n2)CC1,> 20 µM (inactive)
10,COc1ccc2[nH]cc(CCNc3nc(-c4c(C)noc4C)nc4ccccc34)c2c1,> 20 µM (inactive)
11,COc1cccc(-c2nccc(-n3ccnc3)n2)c1,> 20 µM (inactive)
12,COc1ccc(NC(=O)N2CCCC3(CCN(C(=O)c4ccc(OC)cc4)CC3)C2)cc1,> 20 µM (inactive)
13,COc1ccc(-c2nc3cnc(Oc4cccc(Cl)c4)nc3n(C3CC3)c2=O)cc1,> 20 µM (inactive)
14,CC(C)NC(=O)N1CC[C@@]2(CCCN(S(=O)(=O)c3ccccc3)C2)C1,> 20 µM (inactive)
15,COc1ccc2[nH]cc(CCNc3cc(-c4ccccc4C(F)(F)F)ncn3)c2c1,> 20 µM (inactive)
16,COCCn1c(=O)c(-c2cccc(C#N)c2)nc2cnc(Oc3cccc(Cl)c3)nc21,> 20 µM (inactive)
17,CC(C)CN1CCC2(CC1)CCN(C(=O)c1ccncc1)CC2,> 20 µM (inactive)
18,COc1ccc(C(=O)N2CCC[C@@]3(CCN(c4ncccn4)C3)C2)cc1,> 20 µM (inactive)
19,CN(C)C(=O)c1ccc(-c2nc(N(C)C)c3ccccc3n2)cc1,> 20 µM (inactive)
20,COc1ccc(NC(=O)N2CCC3(CC2)CCN(C(=O)c2ccco2)CC3)cc1,> 20 µM (inactive)

row,SMILES,Potency
1,COc1ccccc1-c1ccc2ncnc(N3CCN(C)CC3)c2c1,> 20 µM (inactive)
2,N#Cc1cccc(NC(=O)N2CCCC3(CCN(S(=O)(=O)c4ccccc4)CC3)C2)c1,> 20 µM (inactive)
3,O=C(c1csnn1)N1CCC2(CCCN(c3ncccn3)C2)CC1,> 20 µM (inactive)
4,c1cncc(-c2ccc3ncnc(N4CCNCC4)c3c2)c1,> 20 µM (inactive)
5,COc1ccc(-c2nc3cnc(OC)nc3n(C3CC3)c2=O)cc1,> 20 µM (inactive)
6,COCCn1c(=O)c(CCc2ccccc2)nc2cncnc21,> 20 µM (inactive)
7,CC(C)NC(=O)N1CC2(CCN(C(=O)c3ccncc3)CC2)C1,> 20 µM (inactive)
8,Cc1cccc(CNc2cc(-c3ccoc3)ncn2)c1,> 20 µM (inactive)
9,N#CCCn1c(=O)c(-c2cc(F)cc(F)c2)nc2cnc(Oc3cccc(Cl)c3)nc21,> 20 µM (inactive)
10,COc1ccccc1-c1nccc(NCc2ccccc2)n1,> 20 µM (inactive)
11,CN(C)Cc1ccccc1-c1cncnc1Nc1ccccc1,> 20 µM (inactive)
12,COCCNc1ncncc1-c1ccccc1OC,> 20 µM (inactive)
13,c1ccc(CNc2nc(-c3ccc4c(c3)OCO4)nc3ccccc23)cc1,> 20 µM (inactive)
14,COCCNc1ncnc2ccc(-c3cccc(OC)c3)cc12,> 20 µM (inactive)
15,O=c1c(-c2ccc(F)cc2)nc2cnc(Oc3ccccc3)nc2n1Cc1cccs1,> 20 µM (inactive)
16,COc1ccc2[nH]cc(CCNc3ncnc4ccc(-c5c(C)noc5C)cc34)c2c1,> 20 µM (inactive)
17,CN(Cc1ccco1)c1cc(-c2ccc3c(c2)OCO3)ncn1,> 20 µM (inactive)
18,FC(F)(F)c1ccccc1-c1nc(NCc2cccs2)c2ccccc2n1,> 20 µM (inactive)
19,COc1ccc(NC(=O)N2CCCC3(CCN(C(=O)c4c(C)noc4C)CC3)C2)cc1,> 20 µM (inactive)
20,Cc1noc(C)c1-c1ccc2ncnc(Nc3ccc(F)cc3)c2c1,> 20 µM (inactive)

# From PubChem BioAssay (NCATS)
